Reference: PubChem BioAssay (NCI)
“And” between values parts separate entries of the source, which are not always exact repeats. Equal entries are not always repeated. This is part of a sample that, as a whole, favours compounds with a hit. Of some 83,000 tested, about 20% had one in any assay.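 Interpretation: 100, growth as untreated; towards 0, rising growth inhibition; 0, no net growth; 0 to -100, cell death. Compounds scoring below 10 were considered active.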 The source made the active and inactive calls.

Legend:
Assay in all cases: NCI-60 one-dose screen, 48 h (100 = growth as untreated, 0 = no growth, -100 = all killed)
Conditions in all cases: 10 µM unless noted
HCT-15 colon = system: HCT-15 colon
HT29 colon = system: HT29 colon
SNB-75 CNS = system: SNB-75 CNS
U251 CNS = system: U251 CNS
SK-MEL-5 melanoma = system: SK-MEL-5 melanoma
UACC-62 melanoma = system: UACC-62 melanoma
LOX IMVI melanoma = system: LOX IMVI melanoma
SK-MEL-28 melanoma = system: SK-MEL-28 melanoma
SK-MEL-2 melanoma = system: SK-MEL-2 melanoma
EKVX NSCLC = system: EKVX NSCLC
UO-31 renal = system: UO-31 renal
TK-10 renal = system: TK-10 renal
ACHN renal = system: ACHN renal
CAKI-1 renal = system: CAKI-1 renal
A498 renal = system: A498 renal
CCRF-CEM leukemia = system: CCRF-CEM leukemia
MOLT-4 leukemia = system: MOLT-4 leukemia
SNB-19 CNS = system: SNB-19 CNS
PC-3 prostate = system: PC-3 prostate
SN12C renal = system: SN12C renal

| SMILES | growth (HCT-15 colon) | growth (HT29 colon) | growth (SNB-75 CNS) | growth (U251 CNS) | growth (SK-MEL-5 melanoma) | growth (UACC-62 melanoma) | growth (LOX IMVI melanoma) | growth (SK-MEL-28 melanoma) | growth (SK-MEL-2 melanoma) | growth (EKVX NSCLC) | growth (UO-31 renal) | growth (TK-10 renal) | growth (ACHN renal) | growth (CAKI-1 renal) | growth (A498 renal) | growth (CCRF-CEM leukemia) | growth (MOLT-4 leukemia) | growth (SNB-19 CNS) | growth (PC-3 prostate) | growth (SN12C renal) |
| --- | --- | --- | --- | --- | --- | --- | --- | --- | --- | --- | --- | --- | --- | --- | --- | --- | --- | --- | --- | --- |
| O=C(Cc1cccc2ccccc12)N/N=C/c1ccc2c(c1)CCC2 | 56.6% (inactive) | 62.4% (inactive) | 80.2% (inactive) | 69.9% (inactive) | 80.6% (inactive) | 54.3% (inactive) | 69.6% (inactive) | 81.4% (inactive) | 84.6% (inactive) | 78.8% (inactive) | 63.3% (inactive) | 89.4% (inactive) | 83.4% (inactive) | 66.1% (inactive) | 72.7% (inactive) | 65.2% (inactive) | 47.9% (inactive) |  |  |  |
| Oc1c(Cl)cc(Cl)cc1Sc1cc(Cl)cc(Cl)c1O | 8.23% (active) and 78.1% (inactive) | 66.2% (inactive) and 15.8% (inactive) and 108% (inactive) |  | 48.8% (inactive) and 8.95% (active) and 71.5% (inactive) | 48% (inactive) and 51% (inactive) | 19.1% (inactive) and -29% (active) and 50.2% (inactive) | 80.7% (inactive) and 41.3% (inactive) and 96% (inactive) | 58.3% (inactive) and 27.8% (inactive) and 95.3% (inactive) | -21.7% (active) and -41% (active) and 79.7% (inactive) | 50% (inactive) and 23.4% (inactive) and 89% (inactive) | 73.2% (inactive) and 36.9% (inactive) and 85.2% (inactive) | 46.9% (inactive) and -11.2% (active) and 87.2% (inactive) | 15.2% (inactive) and 105% (inactive) | 17.9% (inactive) and 11.7% (inactive) and 62.8% (inactive) | 54.4% (inactive) and 42.3% (inactive) and 69.5% (inactive) | 23.1% (inactive) and 9.78% (active) and 61.2% (inactive) |  | 43.4% (inactive) and -0.0882% (active) and 74.5% (inactive) | 10.7% (inactive) and 1.87% (active) and 48% (inactive) |  |
| Cc1ccc(S(=O)(=O)Nc2ccc3cc([N+](=O)[O-])ccc3c2[N+](=O)[O-])cc1 | 71% (inactive) and 94.2% (inactive) | 93.3% (inactive) and 114% (inactive) |  | 82.1% (inactive) and 88.2% (inactive) | 86.1% (inactive) | 44% (inactive) and 69.1% (inactive) | 82% (inactive) and 97.3% (inactive) | 89.7% (inactive) and 115% (inactive) | 99.7% (inactive) and 87.5% (inactive) | 86% (inactive) and 75.7% (inactive) | 47.1% (inactive) and 58.1% (inactive) | 78.5% (inactive) and 101% (inactive) | 71.2% (inactive) and 94.5% (inactive) | 57.8% (inactive) and 69.4% (inactive) | 69.1% (inactive) and 83% (inactive) | 79.1% (inactive) and 39.4% (inactive) | 82.8% (inactive) and 63% (inactive) | 85.6% (inactive) and 96.2% (inactive) | 71.7% (inactive) and 73.4% (inactive) | 74.7% (inactive) and 91.6% (inactive) |
| O=[N+]([O-])c1ccc(Oc2ccccc2)cc1 | 123% (inactive) and 104% (inactive) | 113% (inactive) and 103% (inactive) |  | 102% (inactive) and 105% (inactive) | 109% (inactive) and 108% (inactive) | 107% (inactive) and 106% (inactive) | 95.3% (inactive) and 99.3% (inactive) | 108% (inactive) | 112% (inactive) and 117% (inactive) | 100% (inactive) and 122% (inactive) | 80.1% (inactive) and 87.6% (inactive) | 97.9% (inactive) and 103% (inactive) |  | 93.4% (inactive) and 126% (inactive) | 106% (inactive) and 96.9% (inactive) | -24% (active) and 92.5% (inactive) | 96.5% (inactive) and 92.6% (inactive) | 97% (inactive) and 114% (inactive) | 81.9% (inactive) and 88.4% (inactive) |  |
| Oc1ccccc1/C=N\NC(=S)N/N=C/c1ccccc1O | 19.1% (inactive) and 22.4% (inactive) | 39.1% (inactive) and 54.6% (inactive) |  | 41% (inactive) and 24.2% (inactive) | 35.7% (inactive) and -37% (active) | 20.4% (inactive) and -5.16% (active) | 28.4% (inactive) and 25.3% (inactive) | 53.6% (inactive) and 58.8% (inactive) | 82.3% (inactive) and 24.6% (inactive) | 61% (inactive) and 71.2% (inactive) | 12.4% (inactive) and 15.5% (inactive) | 51.4% (inactive) and 24.3% (inactive) | 15% (inactive) and 10.8% (inactive) | -15.7% (active) and 12.3% (inactive) | 58.5% (inactive) | 15.9% (inactive) and 15.1% (inactive) | 21.6% (inactive) and 16% (inactive) | 51.1% (inactive) and 44.6% (inactive) | 35% (inactive) |  |
| CC(=O)Nc1ccc(O)cc1 | 103% (inactive) and 109% (inactive) and 105% (inactive) | 99.8% (inactive) and 96.8% (inactive) and 108% (inactive) |  | 102% (inactive) and 106% (inactive) and 107% (inactive) | 98% (inactive) and 113% (inactive) and 112% (inactive) | 99.9% (inactive) and 102% (inactive) and 106% (inactive) | 103% (inactive) and 101% (inactive) and 106% (inactive) | 114% (inactive) and 66.2% (inactive) and 125% (inactive) | 95.7% (inactive) and 81.9% (inactive) and 108% (inactive) | 95% (inactive) and 101% (inactive) and 113% (inactive) | 84.3% (inactive) and 98% (inactive) and 90% (inactive) | 87.4% (inactive) and 69.9% (inactive) and 101% (inactive) | 100% (inactive) and 104% (inactive) | 98% (inactive) and 94.4% (inactive) and 101% (inactive) | 100% (inactive) and 102% (inactive) and 94.1% (inactive) | 88.7% (inactive) and 108% (inactive) | 102% (inactive) and 100% (inactive) | 101% (inactive) | 90.4% (inactive) and 136% (inactive) and 97.6% (inactive) | 90.2% (inactive) and 102% (inactive) and 108% (inactive) |
| N#CC(C#N)=C/C=C/c1cccc([N+](=O)[O-])c1 | -6.94% (active) and -31.6% (active) | -19.6% (active) and -39.5% (active) |  | 10% (inactive) and -22.7% (active) | 8.16% (active) and -10.6% (active) | -51.7% (active) and -61.6% (active) | -29.1% (active) and -78.9% (active) | 5.56% (active) and -41.8% (active) | 20.6% (inactive) and -14.1% (active) | 45.5% (inactive) and 2.6% (active) | -16.6% (active) and -82.4% (active) | 7.02% (active) and -19.4% (active) | -22.1% (active) and -59.7% (active) | 10.6% (inactive) and -24.8% (active) | 94.4% (inactive) and 2.43% (active) | 2.18% (active) and 1.1% (active) | -1.02% (active) and 3.93% (active) | 51.3% (inactive) and 41.4% (inactive) | 14.5% (inactive) and 0.0705% (active) | -21.7% (active) and -30.1% (active) |
| CC(O)(CC(=O)CC(=O)c1ccccc1)c1ccccc1 (centres undefined) | 70.2% (inactive) and 69.4% (inactive) | 105% (inactive) and 111% (inactive) | 92.5% (inactive) and 126% (inactive) | 89.2% (inactive) and 84.3% (inactive) | 98.6% (inactive) and 93.6% (inactive) | 101% (inactive) and 87.9% (inactive) | 110% (inactive) and 82.3% (inactive) | 99.4% (inactive) and 123% (inactive) | 126% (inactive) and 110% (inactive) | 103% (inactive) | 96.8% (inactive) and 94.2% (inactive) | 98.5% (inactive) and 111% (inactive) |  | 110% (inactive) | 79.9% (inactive) | 95.4% (inactive) and 83% (inactive) | 87.3% (inactive) and 113% (inactive) |  | 80.9% (inactive) | 99.3% (inactive) and 85.3% (inactive) |
